Measured values reported in PubChem BioAssay (NCATS).
Records with an inconclusive call do not appear. The source made the active and inactive calls. Calls follow the shape of the dose curve; as a rule, active = well fitted curve in the direction sought with a large enough effect; inconclusive = small, poorly fitted or top-dose-only effect, or another doubt; inactive = no such curve, though single readings can be large; an effect the other way counts as inactive or inconclusive. Numbered stars: 1 amine (or outer) side, 2 acyl side, 3 side chain; on linkers, the order of the positions; unused ones are H or OH. Bridge positions count the residues as written; N and C are the ends. Square brackets hold non-standard residues; d marks the D form. Peptide text beside a SMILES is read from it. * marks the point of attachment. ξ: configuration not given here. ξhTyr(3S-OH,4S-OH,3'-OSO3H) = NC(C(=O)O)[C@H](O)[C@@H](O)c1ccc(O)c(OS(=O)(=O)O)c1; Orn(4R-OH,5R-OH) = O=C([C@H](C[C@@H](O)[C@@H](O)N[*:3])N[*:1])[*:2]; X6 = CCCCCOc1ccc(-c2cc(-c3ccc(C(=O)*)cc3)no2)cc1; X7 = C[C@H]1CN([*:1])C(C(=O)[*:2])[C@H]1O; ξGln(3R-OH) = NC(=O)C[C@@H](O)C(N)C(=O)O; ξPro(4R-OH) = O=C(O)C1C[C@@H](O)CN1; ξThr(3R) = C[C@@H](O)C(N)C(=O)O

Key:
[1] = biological target: Cellular tumor antigen p53 (Homo sapiens) (UniProt P04637); test: Primary qHTS for small molecule compounds that upregulate eGFP-tagged delta133p53alpha (in N-terminal) cells. (AID 2060322); conditions: NCI-H358 eGFP-delta133p53alpha fluorescence, 24 h; activation: hits give high values; also: nearly all actives have a fitted effect of over 75% in size; also: potency is read from the fitted curve at half-maximal effect;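 as to activation: series mostly up to about 56 µM; 0% = DMSO vehicle and 100% = reference activator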
Sequence of Cellular tumor antigen p53 (Homo sapiens) (P04637 whole entry, looked up): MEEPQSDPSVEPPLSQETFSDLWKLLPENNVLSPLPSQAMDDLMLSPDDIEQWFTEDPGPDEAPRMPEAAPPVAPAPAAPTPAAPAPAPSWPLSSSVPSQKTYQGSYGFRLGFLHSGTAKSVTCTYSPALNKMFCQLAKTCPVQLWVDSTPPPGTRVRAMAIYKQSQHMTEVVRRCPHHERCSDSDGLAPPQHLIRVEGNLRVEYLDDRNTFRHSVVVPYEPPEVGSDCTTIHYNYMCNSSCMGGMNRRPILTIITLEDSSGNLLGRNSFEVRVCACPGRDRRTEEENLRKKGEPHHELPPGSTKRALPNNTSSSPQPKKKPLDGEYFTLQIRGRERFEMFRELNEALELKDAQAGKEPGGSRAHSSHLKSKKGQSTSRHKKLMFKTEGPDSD
Outline: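 NCI-H358 cells pre-induced 24 h with 10 ng/ml doxycycline to express N-terminal eGFP-delta133p53alpha, then dosed 24 h at 37C without doxycycline; fixed, Hoechst-stained, GFP intensity by laser scanning cytometry, normalized to DMSO (0%) and 57.5 uM 5-azacytidine (100%).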

[2] = biological target: Aldehyde dehydrogenase, mitochondrial (Homo sapiens) (UniProt P05091); test: qHTS for Inhibitors of the Aldehyde Dehydrogenase Family (ALDH2) Primary screen (AID 2061308);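 also: plate controls were vehicle for no effect and reference inhibitor for full effect; nearly all actives have a fitted effect of over 55% in size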
[3] = biological target: Retinaldehyde dehydrogenase 3 (Homo sapiens) (UniProt P47895); test: qHTS for Inhibitors of the Aldehyde Dehydrogenase Family (ALDH1A3) Validation screen (AID 2061312); also: % is scaled to controls: 0 for no effect and ±100 for the full control effect; nearly all actives have a fitted effect of over 45% in size
[4] = biological target: Retinaldehyde dehydrogenase 3 (Homo sapiens) (UniProt P47895); test: qHTS for Inhibitors of the Aldehyde Dehydrogenase Family (ALDH1A3) Primary screen (AID 2061315);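 also: plate controls were DMSO vehicle for no effect and reference inhibitor for full effect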

O=C(Nc1nc2ccccc2n1CCc1ccccc1)c1ccccc1
inactive: activation [1] 6.68% | Potency [2] | Potency [3] | Potency [4]

CC(C)c1nc(-c2ccc(NC(=O)Nc3cccc(C(F)(F)F)c3)c3ccccc23)c2c(N)nccn12
inactive: Potency [2] | Potency [3] | Potency [4]
active: Potency [1] 26.9 µM

CCCCCOc1ccc(-c2cc(-c3ccc(C(=O)N[C@H]4C[C@@H](O)[C@@H](O)NC(=O)C5[C@@H](O)[C@@H](C)CN5C(=O)C([C@H](O)CC(N)=O)NC(=O)C([C@H](O)[C@@H](O)c5ccc(O)c(OS(=O)(=O)O)c5)NC(=O)C5C[C@@H](O)CN5C(=O)C([C@@H](C)O)NC4=O)cc3)no2)cc1 (stereo partly drawn) (X6-[Orn(4R-OH,5R-OH)][ξThr(3R)][ξPro(4R-OH)][ξhTyr(3S-OH,4S-OH,3'-OSO3H)][ξGln(3R-OH)][X7]; lactam 1-C)
inactive: activation [1] -0.955% | Potency [2] | Potency [3] | Potency [4]

C[C@@H]([C@@H](O)c1ccc(O)cc1)N1CCC(O)(c2ccccc2)CC1
inactive: activation [1] 5.25% | Potency [2] | Potency [3] | Potency [4]

CCc1ccc(-c2nc(CSCC(=O)NCCc3ccccc3)c(C)o2)cc1
inactive: activation [1] -12.9% | Potency [2] | Potency [3] | Potency [4]

CCN(CC)Cc1ccc(C(=O)N(CCc2ccccc2OC)[C@@H]2CCNC2)cc1
inactive: activation [1] 3.34% | Potency [2] | Potency [3] | Potency [4]

CNC(=O)COC(=O)N1CCC(CCc2ccc(Cl)cc2)CC1
inactive: activation [1] -1.91% | Potency [2] | Potency [3] | Potency [4]

Cc1ccc(NC(=O)C(=O)NC2CC(C)(C)NC(C)(C)C2)cc1
inactive: activation [1] -13.4% | Potency [2] | Potency [3] | Potency [4]

Cc1c(C(=O)NCc2cccnc2)nn(-c2ccc(Cl)cc2Cl)c1-c1ccc(Cl)cc1
inactive: activation [1] 21% | Potency [2] | Potency [3] | Potency [4]

CC1(C)Oc2ncnc(N)c2N=C1c1ccc(C23CCC(CC(=O)O)(CC2)CC3)cc1
inactive: activation [1] -11.9% | Potency [2] | Potency [3] | Potency [4]

COc1ccccc1N1CCN(CCCCNC(=O)c2ccc(-c3cscn3)cc2)CC1
inactive: activation [1] 4.3% | Potency [2] | Potency [3] | Potency [4]

Cn1c(=O)c2c(ncn2Cc2ccc(C(C)(C)C)cc2)n(C)c1=O
inactive: activation [1] -5.25% | Potency [2] | Potency [3] | Potency [4]

Cc1c(C(=O)Nc2ccc(N3CCC(N4CCOCC4)CC3)c(C#N)c2)cnn1-c1ccc(Cl)cc1
inactive: activation [1] 15.8% | Potency [2] | Potency [3] | Potency [4]

CC1=C(/C=C/C(C)=C\C=C\C(C)=C/C(=O)O)C(C)(C)CCC1
inactive: activation [1] 11.5% | Potency [2] | Potency [3] | Potency [4]

O=C1CC2(CCCC2)[C@H](O)C(=O)N1CCCCN1CCN(c2ncccn2)CC1
inactive: activation [1] 4.77% | Potency [2] | Potency [3] | Potency [4]

Cc1[nH]c2ccccc2c1CCNC(=O)c1cccs1
inactive: activation [1] -18.1% | Potency [2] | Potency [3] | Potency [4]

CC(=O)O[C@]1(C(C)=O)CC[C@H]2[C@@H]3CCC4=CC(=O)CCC4=C3[C@@H](c3ccc(N(C)C)cc3)C[C@@]21C
inactive: activation [1] -13.8% | Potency [2] | Potency [3] | Potency [4]

Fc1ccc(-c2cncc(CN3CCN(c4cccc5c4OCCO5)CC3)c2)cc1
inactive: activation [1] -10% | Potency [2] | Potency [3] | Potency [4]

COc1cc(Br)c(Nc2nc(-c3c(C)nc4ncccn34)cs2)c(Br)c1
inactive: activation [1] 14.8% | Potency [2] | Potency [3] | Potency [4]

CN(CC(=O)N(Cc1ccc(C2CCCCC2)cc1)c1ccc(C(=O)O)cc1)S(=O)(=O)c1c(F)c(F)c(F)c(F)c1F
inactive: Potency [2] | Potency [3] | Potency [4]
active: Potency [1] 6.75 µM

C=CC(C)(O)CC[C@@H]1[C@@]2(C)CCCC(C)(C)C2CC[C@@]1(C)O (some centres not stated)
inactive: activation [1] 1.91% | Potency [2] | Potency [3] | Potency [4]

O=C(NCc1ccc(F)cc1)C(=O)c1c[nH]c2ccccc12
inactive: activation [1] 5.73% | Potency [2] | Potency [3] | Potency [4]

Cc1[nH]cnc1C1CCN(c2nc3cccc4c3n2CCC4=O)CC1
inactive: activation [1] 1.43% | Potency [2] | Potency [3] | Potency [4]

O=C(NS(=O)(=O)c1ccc(Br)s1)c1ccc(Cl)cc1Cl
inactive: activation [1] -12.4% | Potency [2] | Potency [3] | Potency [4]

CC(NCCCc1cccc(C(F)(F)F)c1)c1cccc2ccccc12 (configuration not stated)
inactive: activation [1] -2.86% | Potency [2] | Potency [3] | Potency [4]

COC(=O)N1CCC(n2ncc3c(N4CCOCC4)nc(-c4ccc(NC(=O)NC5CC5)cc4)nc32)CC1
inactive: activation [1] 12.4% | Potency [2] | Potency [3] | Potency [4]

Nc1ncnc2c1c(-c1ccc(Oc3ccccc3)cc1)nn2[C@@H]1CCCNC1
inactive: activation [1] 20% | Potency [2] | Potency [3] | Potency [4]

COc1ccc2c(c1O[C@H]1CCNC1)CCC2
inactive: activation [1] -0.955% | Potency [2] | Potency [3] | Potency [4]
